Assay results as given in the supplement of paper PMC3545927.
The list shows a part of the results. No count for the full screen is at hand.

B1: FS-3196 (peptide)
chain: CARLKKKVKQAGNASASA
B2: FS-2708 (peptide)
chain: CARLKRRLVPAGNASASA
B3: FS-2351 (peptide)
chain: CARLKRRVKSAGNASASA
B4: HC1994 (peptide)
chain: CAKVCCSMSYAGNASASA
B5: FS-2012 (peptide)
chain: CARFDRQIFIAGNASASA
B6: FS-1908 (peptide)
chain: CARLRRGLAAAGNASASA
B7: FS-2816 (peptide)
chain: CARSRRGLFAAGNASASA
B8: FS-2312 (peptide)
chain: CARSRRGIFIAGNASASA
B9: FS-1694 (peptide)
chain: CAREKRFTFVAGNASASA
B10: FU1 (peptide)
chain: CAREKRGLFGAGNASASA
B11: FS-2329 (peptide)
chain: CAREKRFCTGAGNASASA
B12: FS-2549 (peptide)
chain: CAREKRGWTMAGNASASA
B13: FS-3153 (peptide)
chain: CAREKRGPSGAGNASASA
B14: HC2072 (peptide)
chain: CAVVCCSMEYAGNASASA
B15: HC854 (peptide)
chain: CAGGRHLIFCAGNASASA
B16: HC949 (peptide)
chain: CAKQSGENLPAGNASASA
B17: HC1549 (peptide)
chain: CAEYDLELITAGNASASA
B18: FS-1179 (peptide)
chain: CAVRTRIKRSAGNASASA
B19: FS-1515 (peptide)
chain: CACPNIIKRSAGNASASA
B20: FS-297 (peptide)
chain: CASLKKIKRSAGNASASA
B21: FS-46 (peptide)
chain: CAKSSRIKRSAGNASASA
B22: HC706 (peptide)
chain: CAASPKGPVIAGNASASA
B23: HC766 (peptide)
chain: CATDNSSPPVAGNASASA
B24: FS-330 (peptide)
chain: CAGNRRLKRFAGNASASA
B25: FS-576 (peptide)
chain: CAYIRRTKRFAGNASASA
B26: FS-1291 (peptide)
chain: CATHRRTKRFAGNASASA
B27: FS-403 (peptide)
chain: CAATSRTKRFAGNASASA
B28: HC822 (peptide)
chain: CAATSILGIGAGNASASA
B29: FS-728 (peptide)
chain: CATLKRTRKFAGNASASA
B30: FS-781 (peptide)
chain: CAGHFRLKRTAGNASASA
B31: HC38 (peptide)
chain: CAMEECNQHLAGNASASA
B32: FS-2895 (peptide)
chain: CARCARSSFTAGNASASA
B33: HC409 (peptide)
chain: CAVPAKSVCGAGNASASA
B34: HC450 (peptide)
chain: CALHCPTDCFAGNASASA
B35: HC1608 (peptide)
chain: CAHSYSPGEIAGNASASA
B36: HC382 (peptide)
chain: CAYHHKFNSSAGNASASA
B37: FS-1590 (peptide)
chain: CAGPGREDRFAGNASASA
B38: HC1654 (peptide)
chain: CAARPRWIWFAGNASASA
B39: FS-306 (peptide)
chain: CATVGRVKRFAGNASASA
B40: FS-1308 (peptide)
chain: CAARNRQKRFAGNASASA
B41: HC957 (peptide)
chain: CAVCARAQAPAGNASASA
B42: HC1437 (peptide)
chain: CAPIDTTIMAAGNASASA

Target: furin, P09958
Test: furin cleavage Z-score vs untreated control; higher = more cleavage, active = 3.5 or more, inactive = 1 or less, 8 variable residues between constant flanks
How it was run: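 Sequencing of released DNA, tagged with adapters by PCR, gave read counts used as abundance. That DNA was freed when purified furin cut N-terminally bead-bound 8-mer peptides fused to a cDNA oligonucleotide, in 0.01 ml reactions at 1:10 enzyme:substrate in 50 mM HEPES pH 7.5 with CaCl2 and NaCl, lasting 7.5, 15 or 30 min. The cleavage Z-score was the lowess-adjusted log count versus furin-free reactions, scaled by median absolute deviation.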

furin, P09958, sequence (P09958 whole entry): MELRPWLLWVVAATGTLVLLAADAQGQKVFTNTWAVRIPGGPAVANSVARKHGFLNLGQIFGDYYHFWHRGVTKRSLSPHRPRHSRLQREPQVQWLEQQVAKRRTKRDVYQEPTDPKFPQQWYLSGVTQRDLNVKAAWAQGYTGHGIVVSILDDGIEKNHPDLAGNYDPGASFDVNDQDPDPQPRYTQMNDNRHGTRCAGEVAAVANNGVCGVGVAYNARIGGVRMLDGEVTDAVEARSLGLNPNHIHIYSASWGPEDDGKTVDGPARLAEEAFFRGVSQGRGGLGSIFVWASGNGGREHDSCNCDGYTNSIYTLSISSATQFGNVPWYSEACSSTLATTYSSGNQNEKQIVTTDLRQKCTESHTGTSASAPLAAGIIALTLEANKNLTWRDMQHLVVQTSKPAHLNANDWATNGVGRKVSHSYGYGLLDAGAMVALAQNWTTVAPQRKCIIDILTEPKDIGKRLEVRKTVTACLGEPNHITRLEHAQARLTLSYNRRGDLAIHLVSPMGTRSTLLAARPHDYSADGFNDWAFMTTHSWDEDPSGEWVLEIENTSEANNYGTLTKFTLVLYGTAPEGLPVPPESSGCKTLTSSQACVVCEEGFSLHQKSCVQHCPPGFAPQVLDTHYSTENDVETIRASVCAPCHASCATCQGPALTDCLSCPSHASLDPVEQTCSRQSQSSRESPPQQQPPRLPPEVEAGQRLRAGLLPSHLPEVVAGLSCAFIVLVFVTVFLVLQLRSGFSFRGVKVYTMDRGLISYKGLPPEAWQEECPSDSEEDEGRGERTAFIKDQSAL

Sequence	furin cleavage Z-score (7.5 min)	furin cleavage Z-score (15 min)	furin cleavage Z-score (30 min)
B1	-1.36 (inactive)	-0.919 (inactive)	0.354 (inactive)
B2	2.61	4.61 (active)	5.01 (active)
B3	4.89 (active)	6 (active)	4.82 (active)
B4	1.97	0.312 (inactive)	0.855 (inactive)
B5	-0.31 (inactive)	-0.173 (inactive)	-0.368 (inactive)
B6	0.841 (inactive)	1.22	1.44
B7	2.59	2.97	6.66 (active)
B8	1.57	2.13	4.7 (active)
B9	-0.942 (inactive)	0.437 (inactive)	3.16
B10	0.425 (inactive)	4.29 (active)	0.496 (inactive)
B11	2.75	4.22 (active)	4.58 (active)
B12	0.613 (inactive)	1.51	2.06
B13	0.65 (inactive)	-0.112 (inactive)	0.123 (inactive)
B14	-2.66 (inactive)	0.354 (inactive)	1.04
B15	-0.514 (inactive)	-0.469 (inactive)	-1.05 (inactive)
B16	0.51 (inactive)	-0.215 (inactive)	-0.135 (inactive)
B17	-0.697 (inactive)	-1.21 (inactive)	-2.02 (inactive)
B18	12.5 (active)	13.6 (active)	9.29 (active)
B19	2.47	0.593 (inactive)	1.43
B20	7.52 (active)	5.89 (active)	5.86 (active)
B21	11.3 (active)	10.3 (active)	8.65 (active)

Sequence	furin cleavage Z-score (7.5 min)	furin cleavage Z-score (15 min)	furin cleavage Z-score (30 min)
B22	0.401 (inactive)	-0.666 (inactive)	-0.477 (inactive)
B23	0.776 (inactive)	0.102 (inactive)	-1.25 (inactive)
B24	8.6 (active)	8.74 (active)	8.35 (active)
B25	1.05	1.14	0.61 (inactive)
B26	4.37 (active)	4.6 (active)	3.54 (active)
B27	8.04 (active)	8.57 (active)	8.59 (active)
B28	-1.81 (inactive)	-0.57 (inactive)	0.323 (inactive)
B29	0.831 (inactive)	2.85	1.42
B30	7.47 (active)	7.94 (active)	7.12 (active)
B31	0.469 (inactive)	2.66	0.708 (inactive)
B32	-1.39 (inactive)	-0.507 (inactive)	-0.615 (inactive)
B33	-1.6 (inactive)	0.783 (inactive)	-0.986 (inactive)
B34	0.987 (inactive)	-0.346 (inactive)	0.0192 (inactive)
B35	-0.391 (inactive)	-1.22 (inactive)	-0.845 (inactive)
B36	-0.863 (inactive)	-0.739 (inactive)	-0.583 (inactive)
B37	0.0501 (inactive)	-0.782 (inactive)	0.43 (inactive)
B38	0.126 (inactive)	1.51	1.36
B39	9.9 (active)	9.6 (active)	9.08 (active)
B40	9.16 (active)	10.4 (active)	8.81 (active)
B41	-0.611 (inactive)	-0.626 (inactive)	0.901 (inactive)
B42	-1.63 (inactive)	0.33 (inactive)	-1.75 (inactive)
